In the supplement of paper PMC11732987, “Enantioselective OTUD7B fragment discovery through chemoproteomics screening and high-throughput optimisation” (Communications Chemistry, 2025):

Key:
Assay in all cases: log2 ratio of Biotin-Ahx-Ub-VS probe labelling (fragment/DMSO); higher = less target engagement (more negative = stronger competition), active = hit call of the paper (q ≤ 0.05, log2 ratio ≤ -1)
Conditions in all cases: compound concentration: 200 uM; treatment time: 3 h
USP42 = target: T1, USP42 (UniProt Q9H9J4)
T1 sequence (whole entry): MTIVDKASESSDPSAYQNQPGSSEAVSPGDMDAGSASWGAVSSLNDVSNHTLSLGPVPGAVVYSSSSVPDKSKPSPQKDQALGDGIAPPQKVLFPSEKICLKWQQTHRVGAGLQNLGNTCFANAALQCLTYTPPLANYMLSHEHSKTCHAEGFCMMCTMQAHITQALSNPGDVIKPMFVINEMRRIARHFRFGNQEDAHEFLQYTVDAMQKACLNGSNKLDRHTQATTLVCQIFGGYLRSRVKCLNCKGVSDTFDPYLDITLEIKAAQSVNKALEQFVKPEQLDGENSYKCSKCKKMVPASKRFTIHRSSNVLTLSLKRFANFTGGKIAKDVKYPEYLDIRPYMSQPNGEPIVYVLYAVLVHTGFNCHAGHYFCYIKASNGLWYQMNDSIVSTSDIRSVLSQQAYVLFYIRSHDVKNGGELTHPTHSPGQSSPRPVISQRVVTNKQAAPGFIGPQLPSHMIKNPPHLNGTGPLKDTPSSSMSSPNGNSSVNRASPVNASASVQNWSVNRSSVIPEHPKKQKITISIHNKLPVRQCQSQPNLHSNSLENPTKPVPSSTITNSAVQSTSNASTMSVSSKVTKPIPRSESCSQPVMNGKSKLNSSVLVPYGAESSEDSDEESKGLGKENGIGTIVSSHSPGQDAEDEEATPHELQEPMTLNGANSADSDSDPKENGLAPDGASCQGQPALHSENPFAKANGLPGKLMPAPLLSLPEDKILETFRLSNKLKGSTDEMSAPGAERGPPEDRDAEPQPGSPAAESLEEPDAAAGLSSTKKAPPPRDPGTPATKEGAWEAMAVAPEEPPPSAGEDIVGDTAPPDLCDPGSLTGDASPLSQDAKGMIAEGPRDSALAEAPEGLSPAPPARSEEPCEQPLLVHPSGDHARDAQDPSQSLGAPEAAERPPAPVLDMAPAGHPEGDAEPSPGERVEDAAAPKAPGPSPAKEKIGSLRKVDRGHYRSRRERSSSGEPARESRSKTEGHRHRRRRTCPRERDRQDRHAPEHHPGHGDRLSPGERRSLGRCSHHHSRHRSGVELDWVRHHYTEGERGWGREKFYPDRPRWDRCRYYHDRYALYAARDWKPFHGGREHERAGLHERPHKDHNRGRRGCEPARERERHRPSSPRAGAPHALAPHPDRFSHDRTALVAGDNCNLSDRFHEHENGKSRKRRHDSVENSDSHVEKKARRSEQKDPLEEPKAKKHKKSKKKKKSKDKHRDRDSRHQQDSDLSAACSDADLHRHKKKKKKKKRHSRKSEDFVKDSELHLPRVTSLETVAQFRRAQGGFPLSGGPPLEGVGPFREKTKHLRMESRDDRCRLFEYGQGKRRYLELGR
How it was run: (§1)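 Labelled DUBs from HEK293T lysate were NeutrAvidin-enriched, digested with LysC and trypsin, and run by diaPASEF LC-MS/MS. Before that, each 495 µg sample in Tris/CHAPS/IGEPAL buffer with protease inhibitors was treated in triplicate with fragment at 200 µM or vehicle for 3 h, then with Biotin-Ahx-Ub-VS at 0.5 µM final for 1 h. Values are average log2 ratios of fragment over vehicle by unpaired t-test, based on global-median-normalised Spectronaut label-free quantities from proteins with ≥2 unique peptides.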

USP46 = USP46 (UniProt P62068)
Sequence of USP46 (P62068 whole entry): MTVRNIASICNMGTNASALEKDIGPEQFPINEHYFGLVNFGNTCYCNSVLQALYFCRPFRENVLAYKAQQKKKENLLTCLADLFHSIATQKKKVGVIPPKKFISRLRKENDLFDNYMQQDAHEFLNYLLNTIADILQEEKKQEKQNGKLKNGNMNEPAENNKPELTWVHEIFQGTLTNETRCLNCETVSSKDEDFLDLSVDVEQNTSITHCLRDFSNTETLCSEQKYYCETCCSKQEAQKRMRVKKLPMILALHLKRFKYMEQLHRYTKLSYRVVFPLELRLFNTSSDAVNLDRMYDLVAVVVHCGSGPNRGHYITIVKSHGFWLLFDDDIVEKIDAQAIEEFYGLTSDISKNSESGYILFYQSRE
How it was run: as §1

USP47 = target: T2, USP47 (UniProt Q96K76)
T2 sequence (whole entry): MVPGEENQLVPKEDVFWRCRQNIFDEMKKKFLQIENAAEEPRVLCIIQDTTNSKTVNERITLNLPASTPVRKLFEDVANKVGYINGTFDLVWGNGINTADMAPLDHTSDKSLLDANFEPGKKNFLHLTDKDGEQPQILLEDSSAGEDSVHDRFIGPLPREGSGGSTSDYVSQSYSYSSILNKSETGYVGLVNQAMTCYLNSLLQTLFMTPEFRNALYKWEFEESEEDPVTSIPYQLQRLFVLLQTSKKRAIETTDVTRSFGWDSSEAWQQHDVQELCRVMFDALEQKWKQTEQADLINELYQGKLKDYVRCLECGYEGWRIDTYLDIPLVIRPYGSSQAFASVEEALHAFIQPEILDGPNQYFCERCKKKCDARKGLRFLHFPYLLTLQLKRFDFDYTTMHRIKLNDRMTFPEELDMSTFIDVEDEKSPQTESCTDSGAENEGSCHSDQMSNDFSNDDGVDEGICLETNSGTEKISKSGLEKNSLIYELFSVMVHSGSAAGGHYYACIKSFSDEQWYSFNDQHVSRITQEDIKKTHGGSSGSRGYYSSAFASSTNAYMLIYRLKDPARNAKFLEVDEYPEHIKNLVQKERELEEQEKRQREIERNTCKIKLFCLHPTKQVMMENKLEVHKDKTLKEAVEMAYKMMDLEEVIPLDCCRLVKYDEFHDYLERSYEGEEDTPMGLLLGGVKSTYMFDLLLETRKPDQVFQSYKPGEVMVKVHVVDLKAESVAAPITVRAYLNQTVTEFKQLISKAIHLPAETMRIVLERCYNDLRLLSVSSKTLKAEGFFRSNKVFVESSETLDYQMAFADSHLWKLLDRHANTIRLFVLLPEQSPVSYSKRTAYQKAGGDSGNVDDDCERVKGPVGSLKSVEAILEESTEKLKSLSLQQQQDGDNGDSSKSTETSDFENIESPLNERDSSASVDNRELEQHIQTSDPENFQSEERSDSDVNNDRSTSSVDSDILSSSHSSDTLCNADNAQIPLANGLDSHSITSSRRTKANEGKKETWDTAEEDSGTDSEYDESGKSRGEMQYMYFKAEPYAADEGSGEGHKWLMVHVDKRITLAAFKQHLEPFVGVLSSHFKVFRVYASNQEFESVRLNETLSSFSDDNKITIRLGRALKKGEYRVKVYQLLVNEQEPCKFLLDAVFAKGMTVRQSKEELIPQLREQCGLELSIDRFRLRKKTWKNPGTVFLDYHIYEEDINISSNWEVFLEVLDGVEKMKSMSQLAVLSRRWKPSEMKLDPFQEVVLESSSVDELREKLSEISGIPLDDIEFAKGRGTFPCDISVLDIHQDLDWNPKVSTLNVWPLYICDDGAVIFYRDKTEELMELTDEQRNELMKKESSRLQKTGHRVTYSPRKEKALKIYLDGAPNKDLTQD
How it was run: as §1

USP48 = target: T3, USP48 (UniProt Q86UV5)
T3 sequence (whole entry): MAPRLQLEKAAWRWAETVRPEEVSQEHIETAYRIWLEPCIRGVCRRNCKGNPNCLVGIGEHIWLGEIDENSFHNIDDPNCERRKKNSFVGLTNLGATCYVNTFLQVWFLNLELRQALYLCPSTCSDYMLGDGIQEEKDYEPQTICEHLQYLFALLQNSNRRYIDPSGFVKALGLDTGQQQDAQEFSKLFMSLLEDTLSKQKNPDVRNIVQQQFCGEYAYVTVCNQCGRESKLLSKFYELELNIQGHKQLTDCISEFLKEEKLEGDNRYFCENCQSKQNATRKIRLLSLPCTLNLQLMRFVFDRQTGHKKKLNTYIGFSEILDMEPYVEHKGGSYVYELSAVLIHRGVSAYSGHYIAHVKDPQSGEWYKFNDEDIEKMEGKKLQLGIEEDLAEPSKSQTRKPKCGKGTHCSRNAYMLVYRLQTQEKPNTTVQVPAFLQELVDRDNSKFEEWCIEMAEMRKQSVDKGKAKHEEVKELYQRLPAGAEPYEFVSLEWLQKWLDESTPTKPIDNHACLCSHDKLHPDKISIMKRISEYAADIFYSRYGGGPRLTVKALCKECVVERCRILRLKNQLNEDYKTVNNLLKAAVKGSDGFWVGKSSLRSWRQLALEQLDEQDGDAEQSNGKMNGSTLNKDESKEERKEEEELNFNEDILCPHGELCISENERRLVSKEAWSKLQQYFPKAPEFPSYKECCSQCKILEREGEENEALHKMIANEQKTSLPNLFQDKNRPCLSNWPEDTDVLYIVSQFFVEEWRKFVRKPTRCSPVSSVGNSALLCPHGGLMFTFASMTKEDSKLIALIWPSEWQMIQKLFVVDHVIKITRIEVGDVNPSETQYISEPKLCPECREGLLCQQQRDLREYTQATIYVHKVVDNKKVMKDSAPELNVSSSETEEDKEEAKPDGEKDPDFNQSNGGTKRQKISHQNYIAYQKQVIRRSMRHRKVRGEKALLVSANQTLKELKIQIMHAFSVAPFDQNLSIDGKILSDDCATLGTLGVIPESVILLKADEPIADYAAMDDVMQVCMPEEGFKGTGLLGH
How it was run: as §1

USP5 = target: T4, USP5 (UniProt P45974)
T4 sequence (whole entry): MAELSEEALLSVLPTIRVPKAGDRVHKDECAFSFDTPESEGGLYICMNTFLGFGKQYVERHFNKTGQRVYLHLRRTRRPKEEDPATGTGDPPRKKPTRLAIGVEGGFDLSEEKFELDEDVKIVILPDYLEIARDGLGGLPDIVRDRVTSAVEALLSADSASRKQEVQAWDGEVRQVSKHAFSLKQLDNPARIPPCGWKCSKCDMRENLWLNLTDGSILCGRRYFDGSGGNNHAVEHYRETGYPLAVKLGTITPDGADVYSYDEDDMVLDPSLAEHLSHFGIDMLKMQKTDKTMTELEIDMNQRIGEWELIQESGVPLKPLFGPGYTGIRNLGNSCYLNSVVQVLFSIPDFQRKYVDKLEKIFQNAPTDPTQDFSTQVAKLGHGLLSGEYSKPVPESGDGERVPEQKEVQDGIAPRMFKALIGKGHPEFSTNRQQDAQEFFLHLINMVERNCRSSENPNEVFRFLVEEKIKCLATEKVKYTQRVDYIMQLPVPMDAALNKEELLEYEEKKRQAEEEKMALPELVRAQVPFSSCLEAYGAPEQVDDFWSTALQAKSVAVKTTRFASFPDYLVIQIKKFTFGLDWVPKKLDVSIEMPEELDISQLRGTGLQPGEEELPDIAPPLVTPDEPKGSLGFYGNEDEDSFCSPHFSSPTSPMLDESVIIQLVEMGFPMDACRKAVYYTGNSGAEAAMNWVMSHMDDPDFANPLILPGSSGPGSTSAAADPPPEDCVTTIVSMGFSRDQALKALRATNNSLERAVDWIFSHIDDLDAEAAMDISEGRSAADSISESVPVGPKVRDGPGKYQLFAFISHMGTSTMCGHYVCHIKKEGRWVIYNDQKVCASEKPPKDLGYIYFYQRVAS
How it was run: as §1

USP54 = USP54 (UniProt Q70EL1)
Sequence of USP54 (Q70EL1 whole entry): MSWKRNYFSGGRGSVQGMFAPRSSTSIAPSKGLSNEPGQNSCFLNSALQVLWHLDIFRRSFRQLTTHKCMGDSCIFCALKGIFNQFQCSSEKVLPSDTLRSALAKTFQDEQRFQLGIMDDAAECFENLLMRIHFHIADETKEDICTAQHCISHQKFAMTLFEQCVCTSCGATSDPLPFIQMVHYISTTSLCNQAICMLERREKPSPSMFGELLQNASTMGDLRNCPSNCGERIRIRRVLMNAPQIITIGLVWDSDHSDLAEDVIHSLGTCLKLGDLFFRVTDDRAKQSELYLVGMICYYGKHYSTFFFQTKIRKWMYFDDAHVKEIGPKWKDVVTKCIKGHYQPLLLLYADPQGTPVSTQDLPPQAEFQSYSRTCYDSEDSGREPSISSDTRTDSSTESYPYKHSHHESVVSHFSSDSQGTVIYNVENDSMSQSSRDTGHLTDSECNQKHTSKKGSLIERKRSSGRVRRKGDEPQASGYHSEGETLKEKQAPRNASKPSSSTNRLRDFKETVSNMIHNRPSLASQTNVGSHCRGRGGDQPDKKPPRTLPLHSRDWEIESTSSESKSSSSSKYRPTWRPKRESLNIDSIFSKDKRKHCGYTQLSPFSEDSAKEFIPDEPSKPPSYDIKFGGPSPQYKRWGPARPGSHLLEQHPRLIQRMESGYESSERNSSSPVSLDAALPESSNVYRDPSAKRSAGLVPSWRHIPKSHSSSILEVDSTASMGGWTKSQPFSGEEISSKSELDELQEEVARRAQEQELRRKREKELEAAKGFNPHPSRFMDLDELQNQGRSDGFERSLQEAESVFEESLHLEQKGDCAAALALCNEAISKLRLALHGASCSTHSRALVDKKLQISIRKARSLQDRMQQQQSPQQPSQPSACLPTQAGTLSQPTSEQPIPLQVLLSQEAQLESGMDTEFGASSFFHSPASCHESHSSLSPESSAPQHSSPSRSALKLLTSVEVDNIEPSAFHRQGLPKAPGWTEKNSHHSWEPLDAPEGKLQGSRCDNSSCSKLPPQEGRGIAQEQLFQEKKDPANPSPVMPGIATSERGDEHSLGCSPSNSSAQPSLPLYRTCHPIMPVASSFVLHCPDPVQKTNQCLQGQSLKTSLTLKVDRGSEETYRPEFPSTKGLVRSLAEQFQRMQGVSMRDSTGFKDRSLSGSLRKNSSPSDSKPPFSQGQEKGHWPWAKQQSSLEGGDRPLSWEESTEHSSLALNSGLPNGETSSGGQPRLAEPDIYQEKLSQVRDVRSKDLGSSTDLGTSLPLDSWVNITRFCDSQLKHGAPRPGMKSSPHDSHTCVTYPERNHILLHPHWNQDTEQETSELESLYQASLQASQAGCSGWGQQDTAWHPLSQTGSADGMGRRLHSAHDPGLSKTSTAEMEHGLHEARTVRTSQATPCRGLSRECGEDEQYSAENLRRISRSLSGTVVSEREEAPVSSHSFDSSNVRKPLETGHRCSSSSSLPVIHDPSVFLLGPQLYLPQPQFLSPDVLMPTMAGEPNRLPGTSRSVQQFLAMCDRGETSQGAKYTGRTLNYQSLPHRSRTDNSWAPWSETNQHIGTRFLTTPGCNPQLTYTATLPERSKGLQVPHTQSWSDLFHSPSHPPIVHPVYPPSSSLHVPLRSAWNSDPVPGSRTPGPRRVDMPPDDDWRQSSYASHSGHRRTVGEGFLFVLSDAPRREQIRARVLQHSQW
How it was run: as §1

USP7 = USP7 (UniProt Q93009)
Sequence of USP7 (Q93009 whole entry, looked up): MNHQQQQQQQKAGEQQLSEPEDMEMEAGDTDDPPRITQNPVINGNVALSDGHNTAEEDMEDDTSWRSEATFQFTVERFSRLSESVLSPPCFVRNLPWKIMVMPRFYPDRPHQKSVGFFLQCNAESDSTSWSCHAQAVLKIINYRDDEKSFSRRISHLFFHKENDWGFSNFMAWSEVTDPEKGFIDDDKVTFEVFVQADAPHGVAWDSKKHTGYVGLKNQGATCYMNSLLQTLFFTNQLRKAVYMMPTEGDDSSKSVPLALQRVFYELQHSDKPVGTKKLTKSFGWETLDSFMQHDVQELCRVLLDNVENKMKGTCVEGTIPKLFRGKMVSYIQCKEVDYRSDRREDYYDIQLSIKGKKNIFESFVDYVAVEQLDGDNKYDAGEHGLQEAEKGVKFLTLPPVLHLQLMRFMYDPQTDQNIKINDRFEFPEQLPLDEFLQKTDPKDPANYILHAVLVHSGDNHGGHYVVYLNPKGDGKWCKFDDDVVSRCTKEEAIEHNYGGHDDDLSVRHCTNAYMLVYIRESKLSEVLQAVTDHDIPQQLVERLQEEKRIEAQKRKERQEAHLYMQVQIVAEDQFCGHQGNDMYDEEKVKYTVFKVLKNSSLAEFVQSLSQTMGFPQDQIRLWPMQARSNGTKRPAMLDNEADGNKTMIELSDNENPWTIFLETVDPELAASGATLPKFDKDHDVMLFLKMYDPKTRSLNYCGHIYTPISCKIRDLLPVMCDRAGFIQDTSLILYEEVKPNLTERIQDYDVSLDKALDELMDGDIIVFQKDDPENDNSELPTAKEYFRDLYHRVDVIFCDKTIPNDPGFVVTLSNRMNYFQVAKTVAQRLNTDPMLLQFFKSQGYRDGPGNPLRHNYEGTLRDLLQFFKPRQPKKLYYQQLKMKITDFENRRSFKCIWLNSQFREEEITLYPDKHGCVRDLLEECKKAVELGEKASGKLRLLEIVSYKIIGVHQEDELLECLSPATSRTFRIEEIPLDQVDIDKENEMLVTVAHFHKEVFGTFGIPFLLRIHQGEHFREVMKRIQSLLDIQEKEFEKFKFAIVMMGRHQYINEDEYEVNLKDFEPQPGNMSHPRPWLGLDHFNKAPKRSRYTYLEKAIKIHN
How it was run: as §1

USP8 = target: T5, USP8 (UniProt P40818)
T5 sequence (whole entry): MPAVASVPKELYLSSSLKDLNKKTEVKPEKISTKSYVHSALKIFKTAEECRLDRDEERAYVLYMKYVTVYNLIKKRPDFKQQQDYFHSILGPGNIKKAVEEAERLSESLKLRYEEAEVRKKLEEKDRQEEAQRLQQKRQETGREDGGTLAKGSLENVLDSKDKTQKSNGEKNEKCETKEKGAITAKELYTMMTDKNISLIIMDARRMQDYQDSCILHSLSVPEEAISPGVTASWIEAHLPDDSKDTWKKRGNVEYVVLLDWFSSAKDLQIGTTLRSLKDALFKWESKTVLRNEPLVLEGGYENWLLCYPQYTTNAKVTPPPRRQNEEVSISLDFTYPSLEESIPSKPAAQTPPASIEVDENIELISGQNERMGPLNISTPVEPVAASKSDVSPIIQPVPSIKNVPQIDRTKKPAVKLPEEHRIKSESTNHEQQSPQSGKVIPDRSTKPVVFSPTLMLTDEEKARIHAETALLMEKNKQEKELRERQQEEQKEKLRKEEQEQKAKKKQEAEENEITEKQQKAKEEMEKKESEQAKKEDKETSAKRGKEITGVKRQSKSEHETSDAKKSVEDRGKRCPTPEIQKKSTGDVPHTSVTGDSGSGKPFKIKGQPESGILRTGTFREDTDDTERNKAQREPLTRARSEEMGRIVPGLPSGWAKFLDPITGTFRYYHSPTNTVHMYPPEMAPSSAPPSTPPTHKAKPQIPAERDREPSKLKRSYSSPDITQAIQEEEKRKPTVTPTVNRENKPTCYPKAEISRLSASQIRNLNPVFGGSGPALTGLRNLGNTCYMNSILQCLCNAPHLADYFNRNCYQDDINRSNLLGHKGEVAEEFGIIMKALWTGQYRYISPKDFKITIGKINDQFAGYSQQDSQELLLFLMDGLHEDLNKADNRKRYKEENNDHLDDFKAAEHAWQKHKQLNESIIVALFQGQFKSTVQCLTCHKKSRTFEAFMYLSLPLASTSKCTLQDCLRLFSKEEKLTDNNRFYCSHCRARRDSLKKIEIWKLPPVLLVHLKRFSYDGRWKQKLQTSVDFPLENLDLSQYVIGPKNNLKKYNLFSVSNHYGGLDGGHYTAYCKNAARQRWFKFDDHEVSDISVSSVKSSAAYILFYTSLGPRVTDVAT
How it was run: as §1

Measured: log2 ratio of Biotin-Ahx-Ub-VS probe labelling

O=C(CCl)N1CCC[C@@H]1c1ccon1
inactive: USP42 0.00575 | USP46 -0.0791 | USP47 -0.264 | USP48 -0.779 | USP5 -0.0234 | USP54 0.591 | USP7 -0.78 | USP8 -0.331
